# Test results published in the supplement of paper PMC10849652.
# The full data set covers some 7,900 targets. This sample favours those with a hit. About 0.6% of all pairs of compound and target were hits.
# Compound: CC1=C(C2=C(C=C1)C(=O)C3=CC=CC=C3N2CCCN)C
# Assay: log2 fold change, soluble protein after heating vs DMSO (PISA); higher = thermal stabilisation; K562 cells, 10 uM, 30 min; active = over 0.2 and 3.5 SD of the protein, either way, in both replicates (recomputed)
# Summary of the method: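 Aliquots of K562 cells (2×10^6 cells/mL) treated with 10 μM compound for 30 min were heated for 3 min over 48°C-58°C. After pooling and extraction in PBS with 0.5% NP-40 at 4°C, soluble protein from a 21,000xg, 90 min spin was quantified by TMTpro 16plex LC-MS/MS with channel sums equalised. Thermal stability is expressed against control samples, from duplicates, as a log2 fold change.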
# Chain of UniProt Q9BZL4 (Q9BZL4 whole entry, looked up): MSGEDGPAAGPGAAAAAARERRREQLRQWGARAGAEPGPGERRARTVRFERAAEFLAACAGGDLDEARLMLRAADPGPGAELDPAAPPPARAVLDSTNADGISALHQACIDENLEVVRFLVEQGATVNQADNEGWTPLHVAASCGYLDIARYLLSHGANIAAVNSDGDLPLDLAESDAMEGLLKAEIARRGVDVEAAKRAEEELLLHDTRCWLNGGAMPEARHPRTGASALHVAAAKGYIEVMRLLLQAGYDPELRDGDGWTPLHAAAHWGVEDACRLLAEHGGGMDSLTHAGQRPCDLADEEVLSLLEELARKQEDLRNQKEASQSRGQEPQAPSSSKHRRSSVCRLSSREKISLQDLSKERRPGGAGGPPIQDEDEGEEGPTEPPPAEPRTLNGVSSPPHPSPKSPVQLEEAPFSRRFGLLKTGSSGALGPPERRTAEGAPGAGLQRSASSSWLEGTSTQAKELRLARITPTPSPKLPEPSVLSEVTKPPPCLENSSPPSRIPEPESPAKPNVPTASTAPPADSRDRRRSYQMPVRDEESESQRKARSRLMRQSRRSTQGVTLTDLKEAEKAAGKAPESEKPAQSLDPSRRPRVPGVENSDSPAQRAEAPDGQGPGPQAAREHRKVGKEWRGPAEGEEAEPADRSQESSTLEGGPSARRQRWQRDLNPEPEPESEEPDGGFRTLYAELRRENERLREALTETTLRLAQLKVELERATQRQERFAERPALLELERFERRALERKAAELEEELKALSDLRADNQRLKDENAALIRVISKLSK
# Chain of UniProt Q14289 (Q14289 whole entry, looked up): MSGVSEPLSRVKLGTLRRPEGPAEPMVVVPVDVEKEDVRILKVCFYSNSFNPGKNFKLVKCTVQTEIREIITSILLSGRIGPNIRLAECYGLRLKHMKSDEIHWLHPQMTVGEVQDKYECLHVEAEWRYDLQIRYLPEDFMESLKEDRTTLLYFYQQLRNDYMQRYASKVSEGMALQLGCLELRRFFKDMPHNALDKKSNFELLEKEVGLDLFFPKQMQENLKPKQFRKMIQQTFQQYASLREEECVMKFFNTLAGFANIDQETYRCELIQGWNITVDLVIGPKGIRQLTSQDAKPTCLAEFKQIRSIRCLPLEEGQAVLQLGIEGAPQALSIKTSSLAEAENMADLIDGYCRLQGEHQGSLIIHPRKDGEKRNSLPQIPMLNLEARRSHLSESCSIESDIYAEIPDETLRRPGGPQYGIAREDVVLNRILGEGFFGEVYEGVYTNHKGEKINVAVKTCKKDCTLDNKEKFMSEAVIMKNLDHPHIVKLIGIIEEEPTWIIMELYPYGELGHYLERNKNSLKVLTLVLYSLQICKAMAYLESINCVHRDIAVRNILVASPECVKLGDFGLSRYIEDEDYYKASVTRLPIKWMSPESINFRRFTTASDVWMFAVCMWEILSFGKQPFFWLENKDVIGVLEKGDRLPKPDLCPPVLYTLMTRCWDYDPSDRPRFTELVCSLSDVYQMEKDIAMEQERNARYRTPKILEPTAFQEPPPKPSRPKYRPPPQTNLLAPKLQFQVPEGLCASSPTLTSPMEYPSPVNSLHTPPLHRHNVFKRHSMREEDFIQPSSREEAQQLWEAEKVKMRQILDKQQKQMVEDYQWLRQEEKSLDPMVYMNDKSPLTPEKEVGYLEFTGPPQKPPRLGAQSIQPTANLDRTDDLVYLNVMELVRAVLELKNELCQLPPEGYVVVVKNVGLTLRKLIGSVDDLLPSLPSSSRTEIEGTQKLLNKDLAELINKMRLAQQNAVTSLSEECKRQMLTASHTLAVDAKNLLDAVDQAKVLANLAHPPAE
# Chain of UniProt Q96RV3 (Q96RV3 whole entry, looked up): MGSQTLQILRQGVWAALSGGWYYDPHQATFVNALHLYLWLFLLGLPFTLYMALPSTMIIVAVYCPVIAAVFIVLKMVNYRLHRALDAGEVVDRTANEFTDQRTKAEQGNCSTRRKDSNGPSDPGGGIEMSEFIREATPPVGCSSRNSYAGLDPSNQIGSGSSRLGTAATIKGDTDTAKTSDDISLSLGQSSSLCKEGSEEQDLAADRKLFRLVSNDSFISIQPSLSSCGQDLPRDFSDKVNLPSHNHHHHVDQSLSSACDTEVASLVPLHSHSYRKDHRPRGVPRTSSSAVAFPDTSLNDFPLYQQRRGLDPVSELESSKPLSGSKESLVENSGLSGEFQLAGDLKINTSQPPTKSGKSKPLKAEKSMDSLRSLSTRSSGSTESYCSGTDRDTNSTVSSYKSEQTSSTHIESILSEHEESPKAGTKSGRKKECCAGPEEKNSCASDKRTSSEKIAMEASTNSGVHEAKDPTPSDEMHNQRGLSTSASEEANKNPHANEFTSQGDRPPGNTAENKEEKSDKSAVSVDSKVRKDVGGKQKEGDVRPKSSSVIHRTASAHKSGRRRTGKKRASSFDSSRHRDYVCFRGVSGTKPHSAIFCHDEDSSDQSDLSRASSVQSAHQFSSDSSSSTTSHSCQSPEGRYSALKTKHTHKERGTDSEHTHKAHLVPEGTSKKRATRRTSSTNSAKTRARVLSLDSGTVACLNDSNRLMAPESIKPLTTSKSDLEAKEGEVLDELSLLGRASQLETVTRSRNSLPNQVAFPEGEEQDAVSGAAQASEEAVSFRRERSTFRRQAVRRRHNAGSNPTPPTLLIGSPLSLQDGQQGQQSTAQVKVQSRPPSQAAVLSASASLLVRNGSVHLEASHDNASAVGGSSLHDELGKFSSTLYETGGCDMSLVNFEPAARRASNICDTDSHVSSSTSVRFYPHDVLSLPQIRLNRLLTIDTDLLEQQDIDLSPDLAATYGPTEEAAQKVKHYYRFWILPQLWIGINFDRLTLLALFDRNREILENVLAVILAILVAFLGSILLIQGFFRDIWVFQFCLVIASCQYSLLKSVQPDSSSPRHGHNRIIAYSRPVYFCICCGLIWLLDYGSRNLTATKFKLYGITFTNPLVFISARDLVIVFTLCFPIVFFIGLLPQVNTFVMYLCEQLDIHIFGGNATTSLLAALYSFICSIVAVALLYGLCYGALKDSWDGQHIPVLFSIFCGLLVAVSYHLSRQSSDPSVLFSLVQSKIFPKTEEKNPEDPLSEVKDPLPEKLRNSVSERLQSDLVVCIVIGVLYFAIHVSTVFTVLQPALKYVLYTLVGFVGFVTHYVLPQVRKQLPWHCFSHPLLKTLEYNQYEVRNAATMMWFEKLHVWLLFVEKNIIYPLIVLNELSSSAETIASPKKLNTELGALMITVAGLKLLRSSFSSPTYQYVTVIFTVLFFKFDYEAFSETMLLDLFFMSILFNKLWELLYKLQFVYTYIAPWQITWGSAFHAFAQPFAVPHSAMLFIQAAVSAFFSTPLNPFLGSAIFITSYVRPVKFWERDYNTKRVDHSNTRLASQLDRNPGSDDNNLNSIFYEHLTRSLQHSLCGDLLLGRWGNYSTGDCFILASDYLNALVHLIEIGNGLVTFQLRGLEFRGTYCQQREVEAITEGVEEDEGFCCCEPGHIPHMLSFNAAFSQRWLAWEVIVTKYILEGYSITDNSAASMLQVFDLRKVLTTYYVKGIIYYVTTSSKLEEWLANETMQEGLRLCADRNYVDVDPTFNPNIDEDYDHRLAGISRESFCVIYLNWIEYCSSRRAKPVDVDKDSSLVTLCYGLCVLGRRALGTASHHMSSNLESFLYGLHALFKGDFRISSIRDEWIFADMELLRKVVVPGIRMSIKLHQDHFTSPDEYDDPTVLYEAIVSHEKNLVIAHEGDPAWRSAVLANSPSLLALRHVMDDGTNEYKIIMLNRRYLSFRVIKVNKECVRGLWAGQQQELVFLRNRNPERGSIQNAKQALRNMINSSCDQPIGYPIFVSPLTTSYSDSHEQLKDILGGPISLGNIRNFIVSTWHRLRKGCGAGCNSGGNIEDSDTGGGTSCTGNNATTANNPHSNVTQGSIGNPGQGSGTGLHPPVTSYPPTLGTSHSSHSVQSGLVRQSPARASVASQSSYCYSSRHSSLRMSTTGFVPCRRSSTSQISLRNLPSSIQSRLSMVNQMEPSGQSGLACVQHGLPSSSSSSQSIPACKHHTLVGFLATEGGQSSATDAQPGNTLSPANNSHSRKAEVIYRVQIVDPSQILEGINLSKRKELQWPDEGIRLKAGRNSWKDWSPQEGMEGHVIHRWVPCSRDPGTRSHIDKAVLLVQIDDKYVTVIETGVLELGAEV
# Chain of UniProt Q8N2W9 (Q8N2W9 whole entry, looked up): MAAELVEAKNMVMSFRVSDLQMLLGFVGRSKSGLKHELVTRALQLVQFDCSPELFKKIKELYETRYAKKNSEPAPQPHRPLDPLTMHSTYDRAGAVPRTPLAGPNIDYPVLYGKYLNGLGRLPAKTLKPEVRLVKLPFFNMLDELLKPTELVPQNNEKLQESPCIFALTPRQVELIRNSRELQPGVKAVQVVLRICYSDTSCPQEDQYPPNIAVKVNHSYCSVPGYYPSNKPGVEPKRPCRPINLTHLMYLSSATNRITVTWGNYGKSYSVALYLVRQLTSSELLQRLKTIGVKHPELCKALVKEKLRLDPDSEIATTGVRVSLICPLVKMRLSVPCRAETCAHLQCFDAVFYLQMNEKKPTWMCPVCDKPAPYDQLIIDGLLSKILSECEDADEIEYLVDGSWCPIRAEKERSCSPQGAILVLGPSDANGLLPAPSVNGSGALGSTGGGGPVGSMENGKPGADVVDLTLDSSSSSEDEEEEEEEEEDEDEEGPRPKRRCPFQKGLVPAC
# Chain of UniProt P07205 (P07205 whole entry, looked up): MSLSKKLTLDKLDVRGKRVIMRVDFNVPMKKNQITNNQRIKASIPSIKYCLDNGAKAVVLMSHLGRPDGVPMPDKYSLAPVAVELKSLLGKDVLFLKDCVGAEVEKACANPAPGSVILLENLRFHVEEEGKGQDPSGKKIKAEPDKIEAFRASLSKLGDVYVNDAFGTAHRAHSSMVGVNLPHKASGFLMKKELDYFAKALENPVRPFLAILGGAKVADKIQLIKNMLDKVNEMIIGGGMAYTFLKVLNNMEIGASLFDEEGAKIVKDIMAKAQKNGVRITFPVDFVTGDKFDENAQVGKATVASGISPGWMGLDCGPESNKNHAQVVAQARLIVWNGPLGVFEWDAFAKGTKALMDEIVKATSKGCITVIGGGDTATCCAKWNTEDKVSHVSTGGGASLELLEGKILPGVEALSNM
row,Target,log2 fold change
1,PCNX1 (UniProt Q96RV3),0.143 (inactive)
2,POGZ (UniProt Q7Z3K3),-0.826 (active)
3,PPP1R12C (UniProt Q9BZL4),-0.157 (inactive)
4,PSMA3 (UniProt H0YJ03),0.046 (inactive)
5,PSMD8 (UniProt K7ERW6),0.037 (inactive)
6,PCID2 (UniProt Q5JVF3),0.06 (inactive)
7,POLB (UniProt P06746),0.175 (inactive)
8,PEX5 isoform 4 (UniProt P50542),-0.072 (inactive)
9,PIAS4 (UniProt Q8N2W9),-0.275 (inactive)
10,PUM1 (UniProt Q14671),0.139 (inactive)
11,PSMC3 (UniProt E9PLG2),-0.155 (inactive)
12,PUF60 isoform 2 (UniProt Q9UHX1),-0.052 (inactive)
13,PGK2 (UniProt P07205),-0.037 (inactive)
14,PNPLA4 (UniProt P41247),-0.025 (inactive)
15,PKM isoform 2 (UniProt P14618),0.034 (inactive)
16,PRR14L (UniProt Q5THK1),0.008 (inactive)
17,PTK2B (UniProt Q14289),0.061 (inactive)
18,PI4K2B (UniProt Q8TCG2),0.003 (inactive)
